Screening data from PubChem BioAssay.
Luciferase inh: Firefly luciferase inhibition profiling of diverse chemical library using quantitative high-throughput screening | purified P. pyralis luciferase, luminescence, biochemical | 76,000 compounds, 2.5% hits | Potency, µM (series often up to 115 µM), hits mostly inhibitors | Luciferin 4-monooxygenase (Photinus pyralis), P08659; note: % is set by controls: 0 for no effect and ±100 for the full control effect; nearly all actives have a fitted effect of over 65% in size
Target sequence (P08659 whole entry, looked up): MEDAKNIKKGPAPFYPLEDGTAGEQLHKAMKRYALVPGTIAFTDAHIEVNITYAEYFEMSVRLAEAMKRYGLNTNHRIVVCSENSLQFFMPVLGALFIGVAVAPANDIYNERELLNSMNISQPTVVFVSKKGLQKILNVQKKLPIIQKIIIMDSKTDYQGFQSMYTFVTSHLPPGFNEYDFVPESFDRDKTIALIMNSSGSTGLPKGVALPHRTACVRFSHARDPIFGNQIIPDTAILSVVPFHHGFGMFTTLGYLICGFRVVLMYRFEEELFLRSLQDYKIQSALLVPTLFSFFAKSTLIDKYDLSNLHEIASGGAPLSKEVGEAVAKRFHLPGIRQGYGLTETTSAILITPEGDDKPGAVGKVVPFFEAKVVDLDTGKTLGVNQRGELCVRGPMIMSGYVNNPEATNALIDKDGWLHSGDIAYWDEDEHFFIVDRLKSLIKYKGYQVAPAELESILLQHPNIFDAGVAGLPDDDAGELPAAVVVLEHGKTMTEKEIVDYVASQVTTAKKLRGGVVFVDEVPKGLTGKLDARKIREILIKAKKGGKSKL
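Cell-free enzyme assay, 10nM P. pyralis luciferase, luciferin and ATP each at 10uM. Inhibition profiled over a 6-point titration, read as luminescence.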
3T3 cytotox: Cytotoxic Profiling in NIH 3T3 Cell Line of Diverse Libraries Using Quantitative High-Throughput Screening | AID 1345082, 2018 | Potency, µM (series often up to 96.7 µM), inactives show at the highest dose activity change, negative = cytotoxicity, actives largely listed as inhibitors | 94,000 compounds, 4.3% hits | NIH 3T3 viability, CellTiter-Glo ATP luminescence, 48-72 h; note: % is set by controls: 0 for no effect and ±100 for the full control effect; nearly all actives have a fitted effect of over 55% in size
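Luminescent ATP readout (CellTiter-Glo, 10 min RT) after 48 or 72 hr compound exposure of NIH 3T3 cells seeded at 400 cells/well in 1536-well format; quantitative HTS.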
HEK cytotox: Cytotoxic Profiling in HEK 293 Cell Line of Diverse Libraries Using Quantitative High-Throughput Screening; AID 1345083, 2018; 94,000 compounds, 6.6% hits; HEK 293 viability, ATP luminescence (CellTiter-Glo), 48-72 h; Potency, µM (top dose mostly 115 µM), inactives show at the highest dose activity change, negative = cytotoxicity, actives largely listed as inhibitors; note: % is set by controls: 0 for no effect and ±100 for the full control effect; nearly all actives have a fitted effect of over 60% in size
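Pintool-delivered compounds were incubated with HEK 293 cells (250 cells/well) at 37 degree Celsius for 48 or 72 hr. ATP-dependent luminescence (CellTiter-Glo) then reported remaining viable cells.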
hNpr1 antagonist: Natriuretic polypeptide receptor (hNpr1) antagonism - Primary qHTS; Atrial natriuretic peptide receptor 1 (Homo sapiens), P16066; HEK293 hNpr1 GloSensor cGMP, ANP-stimulated luminescence; Potency, µM (series often up to 46.3 µM), without a hit: at the top dose activity change, negative = inhibition, most hits filed as inhibitors; 76,000 compounds, 1.6% hits; AID 1347048, 2019; calls by dose curve; note: % is set by controls: 0 for no effect and ±100 for the full control effect; nearly all actives have a fitted effect of over 60% in size
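Compound pre-incubated 30 min at room temperature on GloSensor-loaded HEK293 cells stably carrying hNpr1 and the pGS-40F cGMP biosensor. Stimulation uses hNppA at 0.1 nM final; luminescence is taken at baseline and 20 min post-agonist.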
NPR1 antag cnf: Natriuretic polypeptide receptor (hNpr1) antagonism - Confirmation | shares compounds with hNpr1 antagonist | HEK293 hNpr1 cGMP GloSensor luminescence, ANP-stimulated | Potency, µM (series often up to 57.6 µM), for inactives: at the top dose activity change, negative = inhibition, actives largely listed as inhibitors | 1,400 compounds, 76% hits | AID 1347044, 2019; calls by dose curve; note: nearly all actives have a fitted effect of over 70% in size
NPR2 antag: Natriuretic polypeptide receptor (hNpr2) antagonism - Subtype selectivity assay | shares compounds with hNpr1 antagonist | HEK293 hNpr2 GloSensor cGMP luminescence, CNP-stimulated | Potency, µM (doses to about 57.6 µM), for the others: top-dose activity change, negative = inhibition, most hits filed as inhibitors | 1,400 compounds, 67% hits; calls by dose curve; note: nearly all actives have a fitted effect of over 70% in size
FLuc counter: Natriuretic polypeptide receptor (hNpr1) antagonism - Confirmation firefly luciferase (FLuc) inhibition counterscreen; purified FLuc enzyme, luminescence, Km substrate; 1,400 compounds, 0.7% hits; shares compounds with hNpr1 antagonist; Potency, µM (series often up to 57.6 µM), without a hit: top-dose activity change, negative = inhibition, usual class: inhibitors; note: 0% is about no effect
GloSensor cGMP: Natriuretic polypeptide receptor (hNpr1) antagonism - Counterscreen GloSensor control cell line | 1,400 compounds, 69% hits | HEK293 GloSensor cGMP, SNP-stimulated, luminescence | Potency, µM (titrated, usually from 57.6 µM), inactives show top-dose activity change, negative = inhibition, hits mostly inhibitors | AID 1347051, 2019 | shares compounds with hNpr1 antagonist; calls by dose curve; note: % is set by controls: 0 for no effect and ±100 for the full control effect; nearly all actives have a fitted effect of over 70% in size
* hit, by the source's call; [ ] = remark or other dose. An excerpt weighted towards active compounds, which were near 11% of everything screened. Unless noted, calls come from the whole dose curve; as a rule, active = well fitted curve in the direction sought with a large enough effect; inconclusive = small, poorly fitted or top-dose-only effect, or another doubt; inactive = no such curve, though single readings can be large; an effect the other way counts as inactive or inconclusive. Potency is the fitted concentration of half-maximal effect.

Results for COc1ccc(C(=O)N[C@H]2CO[C@H]3[C@@H]2OC[C@H]3OC(=O)Nc2ccccc2)cc1 ?
Luciferase inh: inactive; 3T3 cytotox: inconclusive; HEK cytotox: 63µM*; hNpr1 antagonist: 32µM*; NPR1 antag cnf: 40µM*; NPR2 antag: 35µM*; FLuc counter: -9%[86.2 µM]; GloSensor cGMP: 35µM*

Results for Cn1c(CN2CCOC[C@H]2c2ncc(-c3ccc(Cl)cc3)[nH]2)nc2ccccc21 ?
Luciferase inh: inactive; 3T3 cytotox: inconclusive; HEK cytotox: 79µM*; hNpr1 antagonist: 20µM*; NPR1 antag cnf: 31µM*; NPR2 antag: 28µM*; FLuc counter: 5%[86.2 µM]; GloSensor cGMP: inconclusive

What do the screens show for `Cc1ccccc1C(=O)N1CCC(Cc2nc(-c3ccccc3)no2)CC1`?
Luciferase inh: inactive; 3T3 cytotox: inconclusive; HEK cytotox: inconclusive; hNpr1 antagonist: 8.9µM*; NPR1 antag cnf: 11µM*; NPR2 antag: 17µM*; FLuc counter: -3%; GloSensor cGMP: 11µM*

How did O=C(Cc1ccccc1)NCC1CN(Cc2cccnc2)CC12CN(c1ccccc1)C2 (centres undefined) do in these assays?
Luciferase inh: inactive; 3T3 cytotox: -18%[138 µM]; HEK cytotox: inconclusive; hNpr1 antagonist: -1%[70.6 µM]

What do the screens show for `COc1ccc2ccc(OCc3nc(C(=O)N4CCC(NC(C)=O)CC4)co3)cc2c1`?
Luciferase inh: inactive; 3T3 cytotox: inconclusive; HEK cytotox: inconclusive; hNpr1 antagonist: -23%

What do the screens show for `COc1ccccc1CN1CCc2nc(C(=O)Nc3ccc(Cl)cc3)oc2CC1`?
Luciferase inh: inactive; 3T3 cytotox: 50µM*; HEK cytotox: 28µM*; hNpr1 antagonist: 13µM*; NPR1 antag cnf: 14µM*; NPR2 antag: 18µM*; FLuc counter: 0%[86.2 µM]; GloSensor cGMP: 13µM*

Results for COc1ccc(NC(=O)C2CCN(c3cc(C(F)(F)F)ncn3)CC2)cc1Cl ?
Luciferase inh: inactive; 3T3 cytotox: inconclusive; HEK cytotox: inconclusive; hNpr1 antagonist: inconclusive

How did C[C@]1(CO)[C@H]2Cc3sc(NC(=O)c4ccc(F)cc4)nc3[C@@H](CC(=O)NCc3cccnc3)[C@]2(C)CC[C@H]1O do in these assays?
Luciferase inh: inactive; 3T3 cytotox: -9%; HEK cytotox: -11%; hNpr1 antagonist: 2%

How did COc1ccc(-c2cc(N3CCCC(NC(=O)c4cccc(F)c4)C3)n[nH]2)cc1 (centres undefined) do in these assays?
Luciferase inh: inconclusive; 3T3 cytotox: inconclusive; HEK cytotox: inconclusive; hNpr1 antagonist: -5%

Results for O=C(Nc1ccncc1)C1=NO[C@@H]2CN(CCc3ccccc3)C[C@H]12 ?
Luciferase inh: inactive; 3T3 cytotox: inconclusive; HEK cytotox: inconclusive; hNpr1 antagonist: inconclusive; NPR1 antag cnf: 40µM*; NPR2 antag: inconclusive; FLuc counter: 5%[86.2 µM]; GloSensor cGMP: 35µM*

What do the screens show for `O=C(NCc1cc(F)ccc1F)c1csc(N2CCN(c3ccccc3F)CC2)n1`?
Luciferase inh: inactive; 3T3 cytotox: inconclusive; HEK cytotox: inconclusive; hNpr1 antagonist: inconclusive; NPR1 antag cnf: 27µM*; NPR2 antag: inconclusive; FLuc counter: 2%; GloSensor cGMP: inconclusive

Results for COCCN1C(=O)CO[C@H]2CN(CCCc3ccccc3)C[C@H]21 ?
Luciferase inh: inactive; 3T3 cytotox: inconclusive; HEK cytotox: inconclusive; hNpr1 antagonist: 14µM*; NPR1 antag cnf: 16µM*; NPR2 antag: 20µM*; FLuc counter: -2%[86.2 µM]; GloSensor cGMP: 13µM*

Results for O=C(Cc1cccc(Cl)c1)N1CCCC(C(=O)N2CCC(c3nc4ncccc4[nH]3)CC2)C1 (centres undefined) ?
3T3 cytotox: -16%; HEK cytotox: inconclusive

What do the screens show for `O=C(NCCC1CCN(C(=O)Nc2cccc(F)c2)CC1)c1ccccc1F`?
Luciferase inh: inconclusive; 3T3 cytotox: -27%; HEK cytotox: inconclusive; hNpr1 antagonist: 1%

Results for COc1ccc(-c2c(C(=O)Nc3ccc(C)cc3)nc3sccn23)cc1 ?
3T3 cytotox: -8%; HEK cytotox: inconclusive

Results for CCc1cnc(N2CCC(COc3ccc4c(cnn4CC[S+](C)(=O)[O-])c3)CC2)nc1 ?
Luciferase inh: inactive; 3T3 cytotox: -23%; HEK cytotox: inconclusive; hNpr1 antagonist: 8.9µM*; NPR1 antag cnf: 8.6µM*; NPR2 antag: 9.7µM*; FLuc counter: 0%; GloSensor cGMP: 6.9µM*

What do the screens show for `CC(C)(C)c1noc(-c2nnn3c2COC(c2ccc(Cl)cc2)C3)n1` (centres undefined)?
Luciferase inh: inactive; 3T3 cytotox: inconclusive; HEK cytotox: inconclusive; hNpr1 antagonist: inconclusive; NPR1 antag cnf: 19µM*; NPR2 antag: inconclusive; FLuc counter: 3%; GloSensor cGMP: -2%

What do the screens show for `Cc1ccn(CC(=O)N2CCCC(CCc3ccccc3C)C2)n1` (centres undefined)?
Luciferase inh: inactive; 3T3 cytotox: inconclusive; HEK cytotox: inconclusive; hNpr1 antagonist: 0%

What do the screens show for `CN1CCCCCC(O)c2cc(C(=O)N3CCOCC3)ccc21` (centres undefined)?
Luciferase inh: inactive; 3T3 cytotox: inconclusive; HEK cytotox: -29%; hNpr1 antagonist: 6%

How did CC(=O)N1c2ccccc2CC1c1nc(C(C)C)no1 (centres undefined) do in these assays?
Luciferase inh: inconclusive; 3T3 cytotox: -12%; HEK cytotox: -22%; hNpr1 antagonist: -2%
